PubChem BioAssay AID779 (Sanford-Burnham Center for Chemical Genomics, 2007)
Unmarked numbers belong to inactive results. The rule behind the calls is not given here.

experiment: placental alkaline phosphatase inhibitors, dose response, counter-screen, biochemical, colorimetric (AID 779); conditions: PLAP counter-screen, colorimetric OD read-out

| SMILES | IC50 [µM] |
| --- | --- |
| Cc1ccc2cc(/C=C3\N=C(c4ccccc4)OC3=O)c(N3CCOCC3)nc2c1 | > 50 |
| Cc1ccc(S(=O)(=O)/C(C#N)=C/c2c(N3CCOCC3)nc3ccccn3c2=O)cc1 | > 50 |
| CC(=O)N(c1ccc2oc(=O)sc2c1)S(=O)(=O)c1ccccc1 | > 50 |
| N#CC(c1nc2ccccc2nc1N1CCCC1)S(=O)(=O)c1cccs1 (configuration not stated) | > 50 |
| Brc1ccc(-c2nnc(-c3cccc(Br)c3)o2)cc1 | > 50 |
| COc1ccc(OC)c(NC(=O)CSc2nc3ccccc3cc2Cc2ccccc2)c1 | > 50 |
| CCn1c(O)c(/C=N/N=C/c2ccccc2)c2ccc(C3=NNC(=O)CC3)cc21 | > 50 |
| O=[N+]([O-])/C=C/c1cn(Cc2ccccc2)c2ccccc12 | > 50 |
| Cc1cc(C)n(CNc2nc(C(F)(F)F)cs2)n1 | > 50 |
| CCOC(=O)C1=C(C)N=c2s/c(=C/c3ccco3)c(=O)n2C1c1cccc(OC)c1 (configuration not stated) | > 50 |
| Cc1cc(C)c2nc(N3CCCN(C(=O)c4ccco4)CC3)c(C#N)cc2c1 | > 50 |
| COc1ccc(N2Cc3cccc(C(=O)O)c3C2=O)cc1 | > 50 |
| FC(F)(F)c1nnc2c(Sc3ccccn3)nc3ccccc3n12 | > 50 |
| CCOC(=O)c1c(C)oc2c1c(C(c1cccnc1)N1CCOCC1)c(O)c1ccccc12 (configuration not stated) | > 50 |
| COc1ccc(NC2=Nc3ccccc3N3C2=Nc2c(c(C)nn2-c2ccc(C)cc2)C3c2cccnc2)cc1 (configuration not stated) | > 50 |
| CC(C)C1Cc2c(C#N)c(N)sc(=S)c2CO1 (configuration not stated) | > 50 |

| SMILES | IC50 [µM] |
| --- | --- |
| CCc1cccc2c(C(=O)CSc3nnc(-c4ccoc4C)n3C)c[nH]c12 | > 50 |
| CCOc1ccc(/C=C/C2=Cc3c(sc(NC(=O)CSc4n[nH]c(N)n4)c3C#N)C(C)(C)C2)cc1 | > 50 |
| O=S(=O)(c1ccc2nc(-c3ccco3)c(-c3ccco3)nc2c1)N1CCOCC1 | > 50 |
| Nc1ccc(Br)c2c1C(=O)c1ccccc1C2=O | > 50 |
| Cc1ccc(C)c(OCc2nnc(N)s2)c1 | > 50 |
| CCSc1nnc(NC(=O)C(C(F)(F)F)C(F)(F)F)s1 | > 50 |
| CCN(CC)CCCN(Cc1cc2cc3c(cc2[nH]c1=O)OCCO3)C(=O)Nc1ccccc1 | > 50 |
| CS(=O)(=O)N(CC(=O)Nc1cccc(Cl)c1)c1ccccc1Cl | > 50 |
| COc1cc(NC(=O)c2ccc(COCC(F)(F)F)cc2)cc(OC)c1OC | > 50 |
| O=C1/C(=C\c2ccc(-c3ccccc3Cl)o2)SC(=S)N1CC1CCCO1 (configuration not stated) | > 50 |
| CCSC1=N/C(=C\c2ccc(-c3ccccc3[N+](=O)[O-])o2)C(=O)S1 | > 50 |
| COC(=O)CSc1nc(-c2ccccc2)cc(-c2ccco2)c1C#N | > 50 |
| Cc1ccsc1/C=C/C1=Cc2c(sc(NC(=O)CSc3n[nH]c(N)n3)c2C#N)C(C)(C)C1 | > 50 |
| CCOC(=O)c1cc(OC(=O)c2ccccc2OC)n(-c2ccccc2)n1 | > 50 |
| CCN(CCNC(=O)C1CCCN(S(=O)(=O)CC)C1)c1ccccc1 (configuration not stated) | > 50 |
| COc1cc(C(Nc2ccccn2)c2ccc3ccc(C)nc3c2O)cc(OC)c1O (configuration not stated) | > 50 |
